NPSR antag: qHTS Assay for Antagonists of the Neuropeptide S Receptor: cAMP Signal Transduction. Q6W5P4. CHO-NPSR cells, cAMP TR-FRET, antagonist mode. Potency, µM (series often up to 38.3 µM), for the others: top-dose activity change, negative = inhibition, hits mostly inhibitors. hit rate 1% among 220,000. AID 1461, 2008; note: nearly all actives have a fitted effect of over 50% in size
B2AR arrestin: qHTS assay of beta-arrestin-biased ligands of beta2-adrenergic receptor; Beta-2 adrenergic receptor (Homo sapiens), P07550; beta-arrestin recruitment to beta2AR, cell-based reporter; Potency, µM (highest dose often 46.1 µM), inactives show at the top dose activation, most hits filed as activators; hit rate 0.02% among 330,000; AID 492947, 2010;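 note: 0% = DMSO controls and full agonism = EC100 isoproterenol or metaproterenol; nearly all actives have a fitted effect of over 65% in size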
Target sequence (P07550 whole entry, looked up): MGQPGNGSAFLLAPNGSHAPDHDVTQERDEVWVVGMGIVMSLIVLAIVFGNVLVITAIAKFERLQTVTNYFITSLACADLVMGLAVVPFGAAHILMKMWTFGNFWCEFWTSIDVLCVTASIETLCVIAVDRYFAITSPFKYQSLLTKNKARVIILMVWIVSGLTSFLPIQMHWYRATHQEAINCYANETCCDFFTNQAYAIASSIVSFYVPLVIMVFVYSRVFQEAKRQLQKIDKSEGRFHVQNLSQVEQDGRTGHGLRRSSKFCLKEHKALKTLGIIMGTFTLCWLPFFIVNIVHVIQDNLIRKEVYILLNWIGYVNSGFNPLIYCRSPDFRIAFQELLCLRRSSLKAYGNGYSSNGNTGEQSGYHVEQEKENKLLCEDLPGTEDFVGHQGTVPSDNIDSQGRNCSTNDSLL
VP16 counter: VP16 counterscreen qHTS for inhibitors of ROR gamma transcriptional activity; Drosophila S2 Gal4-VP16 UAS-luciferase, luminescence, 20 h; Potency, µM (highest dose often 53.6 µM), inactives show at the highest dose activity, negative = inhibition, usual class: inhibitors; hit rate 3.5% among 310,000; AID 2546, 2010;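 note: Gal4-VP16 expression switched on by copper sulfate through the metallothionein promoter; nearly all actives have a fitted effect of over 50% in size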
RORgamma inh: qHTS for inhibitors of ROR gamma transcriptional activity; AID 2551, 2010; Drosophila S2 Gal4-RORgamma UAS-luciferase reporter, 20 h; hit rate 5.4% among 310,000; Potency, µM (series often up to 53.6 µM), for inactives: top-dose activity change, negative = inhibition, hits mostly inhibitors; note: nearly all actives have a fitted effect of over 60% in size
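Stable Schneider cell line, Gal4 DNA-binding domain fused to ROR gamma, UAS-luciferase. Cmpd 1 hr RT → CuSO4 700 uM final → 20 hr RT → luciferase reagent 10 min → luminescence.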
Numbers without * were called inactive; ? = inconclusive; . = not tested or not shown; ! = not confirmed by another sample; [ ] = remark or other dose. In the library only some 5.7% were active in any assay of this set; here they are far more common. Calls come from the whole dose curve; as a rule, active = well fitted curve in the direction sought with a large enough effect; inconclusive = small, poorly fitted or top-dose-only effect, or another doubt; inactive = no such curve, though single readings can be large; an effect the other way counts as inactive or inconclusive. Unless noted, % is set by controls: 0 for no effect and ±100 for the full control effect; potency is the fitted concentration of half-maximal effect.

SMILES	NPSR antag	B2AR arrestin	VP16 counter	RORgamma inh
Oc1ccc(CNc2ccccc2F)c2cccnc12	-20.3%[46.1 µM]	0.3%	?	10µM*
CC(C)=CCc1c(O)cc2oc3c(CC=C(C)C)c(O)c(O)c(CC=C(C)C)c3c(=O)c2c1O	-47.4%	0.3%	?	?
Cc1ccc(-c2nc(N/N=C/c3cccc([N+](=O)[O-])c3)c3ccccc3n2)cc1	-19.1%[46.1 µM]	-0.3%	5.2%	6.1%
O=S(=O)(CCSc1nc2ccccc2s1)c1nc2ccccc2s1	-8.6%[46.1 µM]	-0.3%	15.8µM*	7.08µM*
C/C(=N\NC(=S)Nc1cc(S(=O)(=O)N2CCOCC2)ccc1Cl)c1ccc(N2CCOCC2)cc1	13.6%	-0.2%	11.2µM*	2.82µM*
CCN(CC)C1CC(=O)N(c2cccc(C)c2)C1=O (stereo unspecified)	6.1%	1.5%	7.08µM*	-142.5%
Cc1ccc(-c2csc3nc[nH]c(=S)c23)cc1	-1.1%	?	0.0141µM*	0.0251µM*
S=c1[nH]cnc2scc(-c3ccc(Cl)cc3)c12	11.7%[7.67 µM]	-0.5%	1µM*	0.447µM*
Cc1cc(C(=O)NNC(=S)NC(C)c2ccccc2)c2ccccc2n1 (stereo unspecified)	-5.9%[46.1 µM]	-0.3%	-26.7%	5.01µM*
O=Cc1ccccc1OCCCOc1cccc2cccnc12	.	0.2%	-28.6%	2.4%
C=C[C@@]1(C)CC(=O)[C@]2(O)[C@@]3(C)[C@@H](O)CCC(C)(C)[C@@H]3[C@H](O)[C@H](OC(C)=O)[C@@]2(C)O1	.	.	-7.2%	5.4%
Cc1ccc2nc(NCc3ccco3)c(C=NCc3ccco3)c(=O)n2c1	-24.5%[46.1 µM]	-0.5%	-6.3%	33.0%
CCN(CC(=O)NC(C)C)Cc1nc2sc3c(c2c(=O)[nH]1)CCC3	-4.3%[46.1 µM]	0.1%	4.47µM*	1.12µM*
CC(=O)N1CC(=O)N=C1SCC(=O)Nc1nc(-c2ccccc2)c(-c2ccccc2)s1	10µM*	2.1%	7.94µM*	7.08µM*
CCn1c(SCC(=O)NNC(=S)Nc2ccccc2)nnc1-c1ccc(Cl)cc1	-3.0%	-0.6%	1.26µM*	3.98µM*
O=C1CS/C(=C/C(=O)c2cccc(Cl)c2)N1	7.5%	0.3%	?	5.62µM*
CCc1ccc(C(C(=O)NC2CCCC2)N(Cc2cccnc2)C(=O)c2csnn2)cc1 (stereo unspecified)	.	-0.4%	-5.1%	12.0%
C/C=C(/CC[C@@H](C)[C@H]1CCC2C3=CC[C@H]4[C@H](C)[C@@H](O)CC[C@]4(C)C3CC[C@@]21C)C(C)C (stereo partly specified)	.	.	-3.7%	-21.8%
O=C(CCCn1c(=S)[nH]c2cc3c(cc2c1=O)OCO3)N1CCN(c2ncccn2)CC1	?	0.0%	-20.9%	15.8µM*
CC(C)[C@@H]1NC(=O)[C@H](CCCCN)NC(=O)[C@@H](Cc2c[nH]c3ccccc23)NC(=O)[C@H](Cc2ccc(O)cc2)NC(=O)[C@@H](NC(=O)[C@H](N)Cc2ccccc2)CSSC[C@@H](C(=O)N[C@@H](Cc2c[nH]c3ccccc23)C(N)=O)NC1=O	.	.	-1.5%	2.8%
CN(C)c1ccc(C(=O)N/N=C/c2cc(Br)cc(Br)c2O)cc1	-21.5%	0.1%	5.62µM*	2.82µM*
CCCC(=O)NC(c1ccc(Cl)cc1Cl)c1ccc2cccnc2c1O (stereo unspecified)	.	-0.7%	2µM*	5.62µM*
COc1ccc(CSCCNC(=S)Nc2ccccc2)cc1Cl	-44.2%	-0.7%	?	4.47µM*
CN(C(=S)NC(=O)c1ccc(Br)o1)c1ccccc1	9.5%	-0.6%	-0.4%	?
CC(CCc1ccccc1)NC(=S)NC1CCCCC1 (stereo unspecified)	-4.9%	-0.2%	15.8µM*	2.51µM*
SMILES	NPSR antag	B2AR arrestin	VP16 counter	RORgamma inh
COc1cccc([C@@H]2Oc3ccc(OC)cc3C(=O)[C@H]2O)c1	2.9%	-2.5%	?	12.6µM*!
COCc1[nH]nc2c1C(c1c(F)cccc1Cl)C(C#N)=C(N)O2 (stereo unspecified)	-23.9%[46.1 µM]	0.2%	17.8µM*	?
Nc1nc(-c2ccccn2)nc(N)c1Cc1ccccc1F	-2.4%	-0.2%	1.0%	6.31µM*
Cc1ccc(NC(=O)NC2CCCCC2)c(C)c1	4.6%	-0.6%	10.1%	14.1%
O=C(OC(C(=O)Nc1cccc(C(F)(F)F)c1)c1ccccc1)C1CCCCC1 (stereo unspecified)	-56.8%	-0.4%	?	29.1%
CCOc1ccc(C(=O)NC(=S)Nc2cc(C)ccn2)cc1[N+](=O)[O-]	-22.2%[46.1 µM]	0.0%	-1.3%	-14.2%
CC1CCN(CCCNC(=O)C2CC(=O)N(CCc3ccccc3)C2)CC1 (stereo unspecified)	.	0.1%	2.2%	-18.4%
CC(/C=C/c1ccccc1)=N\NC(=O)c1ccncc1	-7.2%[46.1 µM]	-0.6%	11.2µM*	7.08µM*
Nc1nonc1-n1nnc(C(=O)N/N=C/c2ccc(OCc3ccccc3)cc2)c1CNc1ccccc1	.	0.1%	?	11.2µM*
O=C(O)c1ccccc1-c1noc(-c2ccccc2F)n1	.	-0.1%	.	.
CCCCc1ccc(NC(=S)NN2CCOCC2)cc1	-41.5%	5.1%	-26.0%	-7.9%
COc1ccc(/C=N/n2cncn2)cc1Cn1nc(C)c([N+](=O)[O-])c1C	5.9%	-0.4%	-0.1%	26.7%
COc1ccc(C(=O)NCc2ccncc2)cc1S(=O)(=O)NCc1ccc(Cl)cc1	.	-0.5%	.	.
Cc1ccccc1N=Cc1cccc(O)c1O	5.8%	3.0%	-6.2%	-30.1%
C=CCn1c(C(C)NC(=O)c2ccccc2C)n[nH]c1=S (stereo unspecified)	8.1%	-0.5%	-2.2%	?
CCOc1ccc(C(=O)N/N=C/c2cccc3cccnc23)cc1	-13.7%[46.1 µM]	-0.2%	2µM*	0.708µM*
CCOC(=O)COn1c(-n2nc(C)cc2C)nc2ccccc2c1=O	.	0.5%	14.1µM*	17.8µM*
COc1ccc(/C=C\C(=O)c2c(O)ccc3c(C)cc(=O)oc23)cc1OC	-17.0%[46.1 µM]	-1.0%	?	12.6µM*
Cc1ccc(C(=O)Nc2ccc(C(=O)N3CCCCC3)cc2)cc1	3.7%	0.4%	-5.8%	14.6%
Cc1conc1NC(c1cccs1)c1ccc2cccnc2c1O (stereo unspecified)	-17.2%[46.1 µM]	9.7%	5.62µM*	2.51µM*
CCOC(=O)c1ccc(NC(=O)c2nc[nH]c2C(=O)NCCCNC(=O)c2[nH]cnc2C(=O)Nc2ccc(C(=O)OCC)cc2)cc1	.	-0.4%	.	.
CCC(=O)Nc1sc2c(c1C#N)CCC2	7.0%	0.2%	11.3%	1.5%
CC(C)C[C@H](NC(=O)CNC(=O)[C@H](C)NC(=O)[C@H](CC(C)C)NC(=O)[C@H](CCCNC(=N)N)NC(=O)[C@H](Cc1cnc[nH]1)NC(=O)[C@@H](NC(=O)[C@@H](NC(=O)[C@@H]1CSSC[C@H](NC(=O)[C@@H](N)CO)C(=O)N[C@@H](CC(N)=O)C(=O)N[C@@H]([C@@H](C)O)C(=O)N[C@@H](C)C(=O)N[C@@H]([C@@H](C)O)C(=O)N1)C(C)C)[C@@H](C)O)C(=O)N[C@@H](CC(C)C)C(=O)N[C@@H](CO)C(=O)N[C@@H](CCCNC(=N)N)C(=O)N[C@@H](CO)C(=O)NCC(=O)NCC(=O)N[C@H](C(=O)N[C@H](C(=O)N[C@@H](CCCCN)C(=O)N[C@@H](CC(=O)O)C(=O)N[C@@H](CC(N)=O)C(=O)N[C@@H](Cc1ccccc1)C(=O)N[C@H](C(=O)N1CCC[C@H]1C(=O)N[C@H](C(=O)N[C@@H](CC(N)=O)C(=O)N[C@H](C(=O)NCC(=O)N[C@@H](CO)C(=O)N[C@@H](CCCCN)C(=O)N[C@@H](C)C(=O)N[C@@H](Cc1ccccc1)C(N)=O)C(C)C)[C@@H](C)O)C(C)C)C(C)C)C(C)C	.	.	-2.0%	14.7%
CCNC(=S)NNC(=O)c1cc(-c2ccccc2C)nc2ccccc12	-10.1%[46.1 µM]	0.4%	-24.8%	0.562µM*
Cc1noc(C)c1NC(=O)Nc1ccc2c(c1)C(=O)N([C@@H](C)CO)C[C@@H](C)[C@@H](CN(C)Cc1ccc3c(c1)OCO3)O2	.	0.1%	.	.
SMILES	NPSR antag	B2AR arrestin	VP16 counter	RORgamma inh
Cc1ccc(C)c(S(=O)(=O)N2CCN(Cc3ccc(O)c4ncccc34)CC2)c1	-13.0%	0.1%	3.16µM*	2µM*
CCC1(CC)NC(=O)N(CC(=O)OCC(=O)Nc2ncc(Cl)cc2Cl)C1=O	.	0.1%	.	.
N#C/C(=N\Nc1ccc(Cl)cc1)C(N)=S	-24.6%	-0.9%	6.31µM*	4.47µM*
O=c1c2ccccc2sc2nc(C3CCCCC3)n(Cc3ccco3)c(=O)c12	10µM*	8.3%	-17.3%	-26.3%
Cc1ccc(Nc2nc(-c3ccc(F)cc3)cs2)nc1	.	-0.1%	?	-26.4%
O=C(NC1CCCCC1)C(c1cccnc1)N(C(=O)CCl)c1ccc(F)cc1 (stereo unspecified)	-22.6%	-1.2%	?	11.2µM*
